High-throughput results: PubChem, several laboratories
A selection: hits, their analogues and other compounds. The true share with any hit is near 1.7%.
PriA SSB inh = inhibitors of Klebsiella pneumoniae PriA binding to SSB C-terminal tail; AlphaScreen SSBct-PriA binding, biotinylated peptide; inhibition, % at 33 µM; hit rate 0.6% among 430,000; AID 1272365; in the data active = inhibition mostly above about 37%, no sharp cut-off; inactive = mostly below about 20%
VHR inh abs = blocks human VHR1 dual specificity phosphatase; recombinant VHR phosphatase, pNPP absorbance; P51452; inhibition, % at 13.3 µM; hit rate 0.52% among 290,000; in the data active = inhibition above about 50%
Target sequence (P51452 whole entry, looked up): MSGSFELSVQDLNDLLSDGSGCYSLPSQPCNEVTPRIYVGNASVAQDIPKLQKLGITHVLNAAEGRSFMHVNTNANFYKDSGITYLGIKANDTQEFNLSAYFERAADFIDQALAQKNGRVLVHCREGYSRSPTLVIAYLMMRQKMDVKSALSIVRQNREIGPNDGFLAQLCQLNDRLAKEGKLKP
RecA splice inh = blocks M. tuberculosis RecA intein splicing; AID 2221; P9WHJ3; hit rate 0.75% among 290,000; cell-free RecA intein splicing, fluorescence; inhibition, % (no concentration beside the values); in the data active = inhibition above about 30%
SARS 3CLpro inh = SARS-CoV 3CLpro protease inhibition; P0C6X7; recombinant SARS-CoV 3CLpro, quenched FRET peptide cleavage; inhibition, % at 6 µM; hit rate 0.14% among 290,000; in the data active = inhibition above about 12%
CCHF vOTU inh = CCHFV vOTU protease inhibition; AID 651958; hit rate 0.55% among 370,000; inhibition, % at 11.5 µM; Pep-AMC fluorescence; in the data active = inhibition above about 30%
Each line names hits and unclear results; the compound was inactive in the other large screens.

CCCCCCCN(C(=O)CCl)c1cccc(C)c1	none
Cn1cccc1-c1noc(CNC(=O)Cn2ncccc2=O)n1	none (no result: VHR inh abs, RecA splice inh, SARS 3CLpro inh, CCHF vOTU inh)
CN(C(=O)c1ccc(S(=O)(=O)c2cccc(Cl)c2)c([N+](=O)[O-])c1)C1CCCCC1	RecA splice inh 35
COc1ccc(NC(=O)CSc2nnc(C)c3cnn(-c4ccc(F)cc4)c23)c(OC)c1	none (no result: VHR inh abs, RecA splice inh, SARS 3CLpro inh, CCHF vOTU inh)
Cc1ccc(OCC(O)Cn2c(=S)[nH]c3c2c(=O)n(C)c(=O)n3C)cc1 (centres undefined)	none (no result: VHR inh abs, RecA splice inh, SARS 3CLpro inh, CCHF vOTU inh)
CCCc1[nH]nc2c1C(c1ccc(OCCN3CCOCC3)c(OC)c1)C(C#N)=C(N)O2 (centres undefined)	RecA splice inh 32
CC(=O)c1ccc(N2CCN(C(=O)COc3ccc4c(c3)CCC4)CC2)cc1	none
CCOC(=O)C(NCc1ccccn1)(NC(=O)c1cccnc1)C(F)(F)F (centres undefined)	PriA SSB inh 51
CC(C)(C)c1csc(NC(=O)c2ccc(N3CCOCC3)c([N+](=O)[O-])c2)n1	PriA SSB inh 39 (no result: VHR inh abs, RecA splice inh, SARS 3CLpro inh, CCHF vOTU inh)
O=C(Nc1nc(-c2cc3ccccc3oc2=O)cs1)c1ccc(Br)cc1	none (no result: VHR inh abs, RecA splice inh, SARS 3CLpro inh, CCHF vOTU inh)
Cc1cccc(-n2ncc3c(N(C)Cc4ccccc4)ncnc32)c1	PriA SSB inh 104 (no result: SARS 3CLpro inh)
CCCc1[nH]nc2c1C(c1ccc(O)c(OC)c1)C(C#N)=C(N)O2 (centres undefined)	RecA splice inh 79
Cc1[nH]nc2c1C(c1ccc(-c3ccccc3C#N)o1)C(C#N)=C(N)O2 (centres undefined)	RecA splice inh 65 (no result: CCHF vOTU inh)
Cc1c(CC(=O)N2C[C@H]3C[C@H](C2)c2cccc(=O)n2C3)c(=O)oc2cc(O)c(Cl)cc12	none (no result: VHR inh abs, RecA splice inh, SARS 3CLpro inh, CCHF vOTU inh)
COc1ccc(CNC(=O)c2ccc(N3CCOCC3)c([N+](=O)[O-])c2)cc1	none
CC1(C)CC(=O)C(C=Nc2ccc(O)cc2)=C(O)C1	none
Oc1ccc(N=Cc2c[nH]c3ccccc23)cc1	PriA SSB inh 46 (no result: VHR inh abs, RecA splice inh, SARS 3CLpro inh, CCHF vOTU inh)
COc1cccc(CN2CCN(Cc3ccccc3C(F)(F)F)CC2)c1	none
COc1ccccc1-n1cnc2cc(NS(=O)(=O)c3ccc(Br)cc3)ccc21	PriA SSB inh 41
CCOc1ccc(-c2[nH]nc3c2C(c2ccc4c(c2)OCO4)C(C#N)=C(N)O3)cc1OC (centres undefined)	RecA splice inh 60
O=c1[nH]nc(CNc2ccc(C(F)(F)F)cc2)c2ccccc12	none
COc1cc(OC)c2c(C)cc(=O)oc2c1C(CCN1CCOCC1)c1ccc(N(C)C)cc1 (centres undefined)	PriA SSB inh 45 (no result: SARS 3CLpro inh)
C[C@](O)(CNC(=O)N1CCNC1=O)C1CC1	none (no result: VHR inh abs, RecA splice inh, SARS 3CLpro inh, CCHF vOTU inh)
N#CC1=C(N)Oc2n[nH]c(-c3ccc(F)cc3)c2C1c1ccncc1 (centres undefined)	RecA splice inh 62
COCc1[nH]nc2c1C(c1cc(OC)c(O)c(OC)c1)C(C#N)=C(N)O2 (centres undefined)	none
COc1cc(O)c(C(CCN2CCN(c3ccccc3)CC2)c2ccc3c(c2)OCO3)c(OC)c1 (centres undefined)	PriA SSB inh 42 (no result: SARS 3CLpro inh)
COc1cc(OC)c2ccc(=O)oc2c1C(CCN1CCN(c2ccccc2)CC1)c1ccc(N(C)C)cc1 (centres undefined)	PriA SSB inh 55 (no result: SARS 3CLpro inh)
COc1ccc(S(=O)(=O)c2cnc3ccccc3n2)cc1	RecA splice inh 35
N#CC1=C(N)Oc2n[nH]c(-c3cccs3)c2C1c1ccoc1 (centres undefined)	RecA splice inh 85
O=C(Nc1nnc(S(=O)(=O)N2CCCCCC2)s1)c1ccccc1	PriA SSB inh 101
COc1cc(-c2[nH]nc3c2C(c2ccoc2)C(C#N)=C(N)O3)cc(OC)c1OC (centres undefined)	none (no result: RecA splice inh)
CCCc1[nH]nc2c1C(c1ccc(OC)c(Cn3nnc4ccccc43)c1)C(C#N)=C(N)O2 (centres undefined)	RecA splice inh 70 (no result: CCHF vOTU inh)
Cc1ccc(S(=O)Cc2ccc(C(=O)N3CCN(C(=O)c4ccco4)CC3)o2)cc1 (centres undefined)	none
CN(c1ccccc1)c1nnc(-c2ccc(NC(=O)Cc3cccs3)cc2)s1	none (no result: VHR inh abs, RecA splice inh, SARS 3CLpro inh, CCHF vOTU inh)
COc1ccc(CCC(=O)NCC2CCN(c3ccccn3)CC2)cc1	none (no result: VHR inh abs, RecA splice inh, SARS 3CLpro inh, CCHF vOTU inh)
O=c1c(-c2nc(C3CC3)no2)cccn1Cc1c(F)cccc1Cl	none (no result: VHR inh abs, RecA splice inh, SARS 3CLpro inh, CCHF vOTU inh)
COc1ccc(-c2[nH]nc3c2C(c2ccsc2)C(C#N)=C(N)O3)cc1 (centres undefined)	RecA splice inh 71
CNc1nn(CC(=O)Nc2ccc(C(C)C)cc2)c(N)c1-c1nc(-c2cccc(Cl)c2)no1	none (no result: VHR inh abs, RecA splice inh, SARS 3CLpro inh, CCHF vOTU inh)
CN(C)c1ccc(NC(=O)/C=C\C(=O)N2CCOCC2)cc1	none (no result: VHR inh abs, RecA splice inh, SARS 3CLpro inh, CCHF vOTU inh)
